Test results from PubChem BioAssay (NCATS).
“And” between values parts separate entries of the source, which are not always exact repeats. Equal entries are not always repeated. Records with an inconclusive call do not appear. The source made the active and inactive calls. Calls come from the whole dose curve.

Assay: qHTS Assay for Lipid Storage Modulators (AID 1519); for activity change, negative = inhibition: % is set by controls: 0 for no effect and ±100 for the full control effect
Settings: Drosophila S3 cells, BODIPY lipid droplet/cell ratio, laser cytometry, cells loaded with oleic acid
How it was run: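 Cells seeded at 5,000 per well were treated with compounds over a concentration series and loaded with oleic acid (400 uM, as added). Lipid droplet fluorescence (488 nm excitation, 500-530 nm channel) was read by laser-scanning cytometry and normalized to 20 uM Triacsin C.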

[1] = measured here: cell count channel max response
[2] = measured here: lipid channel max response

In the case of `CC[N+](CC)(CCNC(=O)C(=O)NCC[N+](CC)(CC)Cc1ccccc1Cl)Cc1ccccc1Cl`, the activity change, negative = inhibition (at 57.5 µM (top of the series)) is reported as 1.97% (inactive), the max response [1] is reported as -14% and the max response [2] is reported as -12.6%.
For `Cc1ccc(C(=O)C(C)CN2CCCCC2)cc1` (stereo not given), the activity change, negative = inhibition (at 57.5 µM (top of the series)) was 1.11% (inactive), the max response [1] was 7.21% and the max response [2] was 11.2%.
In the case of `CCOc1ccc(Cc2nccc3cc(OCC)c(OCC)cc23)cc1OCC`, the activity change, negative = inhibition (at 57.5 µM (top of the series)) is reported as -21.1% (inactive), the max response [1] is reported as -4.38% and the max response [2] is reported as -26.4%.
With `O=C(COc1ccc(Cl)cc1)N1CCN(Cc2ccc3c(c2)OCO3)CC1` the activity change, negative = inhibition (at 25.7 µM (top of the series)) was 1.24% (inactive), the max response [1] was -6.27% and the max response [2] was -4.72%.
For `Cc1ccnc(NS(=O)(=O)c2ccc(N)cc2)n1`, the activity change, negative = inhibition (at 25.7 µM (top of the series)) was 2.4% (inactive), the activity change, negative = inhibition (at 57.5 µM (top of the series)) was 7.92% (inactive) and the max response [1] was -11% and -0.764%. For the same compound, the max response [2] was -8.59% and 9.99%.
In the case of `CC(C)N=C(N)/N=C(\N)Nc1ccc(Cl)cc1`, the activity change, negative = inhibition (at 25.7 µM (top of the series)) is reported as -2.29% (inactive), the max response [1] is reported as -10.3% and the max response [2] is reported as -11.8%.
In the case of `OC(CCN1CCCCC1)(c1ccccc1)c1ccccc1`, the activity change, negative = inhibition (at 25.7 µM (top of the series)) is reported as -4.82% (inactive), the activity change, negative = inhibition (at 57.5 µM (top of the series)) is reported as 3.44% (inactive) and the max response [1] is reported as 1.42% and 9.61%. The max response [2] was -4.61% and 14.1%.
In the case of `CCN(CC)CCOC(=O)C(c1ccccc1)C1CCCCC1` (stereo not given), the activity change, negative = inhibition (at 57.5 µM (top of the series)) is reported as -0.866% (inactive), the max response [1] is reported as 11.2% and the max response [2] is reported as 13.6%.
With `CCN(CCCCOC(=O)c1ccc(OC)c(OC)c1)C(C)Cc1ccc(OC)cc1` (stereo not given) the activity change, negative = inhibition (at 57.5 µM (top of the series)) was 3.28% (inactive), the max response [1] was 17.5% and the max response [2] was 26.2%.
In the case of `CCOC(=O)n1ccn(C)c1=S`, the activity change, negative = inhibition (at 25.7 µM (top of the series)) is reported as -1.84% (inactive), the activity change, negative = inhibition (at 57.5 µM (top of the series)) is reported as 8.2% (inactive) and the max response [1] is reported as -4.79% and 2.58%. For the same compound, the max response [2] was -8.09% and 22%.
With `CC(=O)N(O)CCCCCNC(=O)CCC(=O)N(O)CCCCCNC(=O)CCC(=O)N(O)CCCCCN` the activity change, negative = inhibition (at 25.7 µM (top of the series)) was -1.65% (inactive), the activity change, negative = inhibition (at 57.5 µM (top of the series)) was 6.43% (inactive) and the max response [1] was -10.2% and 15.7%. The max response [2] was -12.1% and 27.1%.
In the case of `COc1c(C)c2c(c(O)c1C/C=C(\C)CCC(=O)O)C(=O)OC2`, the activity change, negative = inhibition (at 25.7 µM (top of the series)) is reported as -1.1% (inactive), the max response [1] is reported as 6.28% and the max response [2] is reported as 5.14%.
